Sampled rows, rich in hits. Any-hit rate of the full collection: about 7.1%.
MCF10A rerep = inducers of DNA re-replication in MCF 10A breast cells. MCF 10A DNA re-replication, Hoechst nuclear intensity, 48 h. Potency, µM (series often up to 46.1 µM), actives largely listed as activators. hit rate 2.9% among 350,000; note: nearly all actives have a fitted effect of over 50% in size
ELG1 genotox = inducers of genotoxicity in HEK293T ELG1-luciferase cells. Potency, µM (highest dose often 46 µM), usual class: activators. HEK293T ELG1-luciferase reporter, luminescence, 16 h. AID 504466. hit rate 1.3% among 330,000; note: nearly all actives have a fitted effect of over 60% in size
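HEK293T cells expressing luciferase-tagged ELG1 were treated with compound or DMSO for 16 hr at 37°C. Luciferase activity was then read after 30 min with ONE-Glo at room temperature; rising signal flags genetic stress.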
ELG1 repair inh = blocks ELG1-dependent DNA repair in HEK293T cells; HEK293T ELG1-luciferase reporter, luminescence, 16 h; DNA damage induced by 5-fluorouridine; Potency, µM (titrated, usually from 46.1 µM), usual class: inhibitors; hit rate 2.3% among 330,000; AID 504467; note: nearly all actives have a fitted effect of over 55% in size
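Luminescence from the luciferase reporter, measured 30 min after ONE-Glo reagent at room temperature, was the read-out. Beforehand, 2,000 cells per well were exposed for 16 hr at 37 °C to 5-fluorouridine together with compound or vehicle.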
p53 reactivation = restores transcriptional activity of mutant p53; Potency, µM (series often up to 92.2 µM), hits mostly activators; H1299 p53-A138V BP100-luciferase reporter, luminescence, 24 h; hit rate 0.063% among 320,000; AID 504706; note: nearly all actives have a fitted effect of over 45% in size
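p53-null H1299 cells stably carrying temperature-sensitive p53-A138V and a BP100-luciferase reporter were pinned with compounds (4-point, 1:5 series) and held 24 hrs at 37 deg C. Luminescence was read 10 min after detection reagent.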
A-T KAP1 phos = potential ataxia-telangiectasia treatment | F2112 A-T fibroblasts, KAP-1 phosphorylation AlphaLISA; neocarzinostatin DNA damage 30 min before lysis | Potency, µM (titrated, usually from 57.5 µM), actives largely listed as activators | hit rate 0.19% among 320,000; note: nearly all actives have a fitted effect of over 45% in size
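hTERT-immortalized A-T patient fibroblasts (F2112), 500 cells/well in OPTI-MEM, 1% FBS, got compounds for 60 min, then NCS for 30 min at 37C. Lysates were then assayed for phospho-KAP-1 by AlphaLISA (anti-pKAP1 donor, anti-KAP1 acceptor beads), 6 hr at 25C.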
SW480 rereplic = induces DNA re-replication in SW480 colon adenocarcinoma cells; SW480 DNA re-replication, Hoechst DNA content imaging, 48 h; Potency, µM (titrated, usually from 46.1 µM), actives largely listed as activators; hit rate 1.8% among 340,000; note: nearly all actives have a fitted effect of over 55% in size
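Image-based DNA-content assay: after two days of treatment, nuclei were labelled with the DNA dye Hoechst and imaged, and hits were compounds raising the count of nuclei showing high fluorescence intensity.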
Each line names hits and unclear results; the compound was inactive in the other large screens; ! = not active in a repeat. Calls come from the whole dose curve; as a rule, active = well fitted curve in the direction sought with a large enough effect; inconclusive = small, poorly fitted or top-dose-only effect, or another doubt; inactive = no such curve, though single readings can be large; an effect the other way counts as inactive or inconclusive.

Fc1ccc2cnc(-c3ccccc3)c(-c3cccc(C(F)(F)F)c3)c2c1	MCF10A rerep inconclusive, SW480 rereplic inconclusive
O=C(NC(=S)Nc1ccccc1N1CCCC1)c1ccc(-c2cccc([N+](=O)[O-])c2)o1	ELG1 repair inh 14.6µM, SW480 rereplic 20.6µM
Cc1ccc(Sc2c(C#N)c(-c3ccccc3)nn2C)cc1	MCF10A rerep 6.5µM, SW480 rereplic inconclusive
N#Cc1ccc(C#Cc2ccc3oc4ccccc4c(=O)c3c2)cc1	ELG1 repair inh inconclusive
Cc1cccn2c(=O)c3cc(C(=O)NCCC4=CCCCC4)n(C)c3nc12	MCF10A rerep 9.2µM, SW480 rereplic inconclusive
CCOC(=O)c1c(-c2ccc(OC)cc2)csc1NC(=O)CCN1C(=O)c2ccccc2C1=O	ELG1 repair inh inconclusive
[O-][N+](=Nc1ccccc1)c1ccccc1	none (no result: ELG1 genotox, ELG1 repair inh, p53 reactivation, A-T KAP1 phos)
NC(=O)c1ccccc1NC(=S)NC(=O)CCc1ccccc1	MCF10A rerep 5.8µM, SW480 rereplic 3.26µM
O=C(NCCc1ccncc1)Nc1cccc(Cl)c1	none
CCN(CC(=O)Nc1cc(S(=O)(=O)N2CCCCC2)ccc1C)Cc1ccccc1	MCF10A rerep 20.6µM
Cc1ccc(S(=O)(=O)N2CCCC2)cc1C(=O)N1CCC(C)CC1	none
Cc1ccc(C)c(S(=O)(=O)N2CCN(c3nc(-c4cccnc4)nc4ccccc34)CC2)c1	MCF10A rerep 0.651µM, ELG1 repair inh 18.3µM
Cc1cc2nc(Sc3c([N+](=O)[O-])nc(C)n3Cc3ccccc3)[nH]c2cc1C	MCF10A rerep 21µM, ELG1 repair inh inconclusive, SW480 rereplic inconclusive
O=c1oc(-c2ccc(O)c(O)c2)cc2cc(O)cc(O)c12	ELG1 genotox inconclusive, ELG1 repair inh inconclusive, p53 reactivation inconclusive
O=[N+]([O-])c1c(Nc2ccccc2O)cc(Cl)c2nonc12	ELG1 repair inh 26µM
CC(C)N1C(=O)S/C(=C\c2ccc(-c3ccc(Cl)c(C(=O)O)c3)o2)C1=O	MCF10A rerep inconclusive, ELG1 genotox 1.16µM, ELG1 repair inh inconclusive, p53 reactivation inconclusive
Nc1ccc(C#Cc2ccc3c(=O)c4ccccc4oc3c2)cc1	MCF10A rerep inconclusive, ELG1 genotox inconclusive, ELG1 repair inh inconclusive, SW480 rereplic 16µM
C=CCNCCCCOc1ccc(Br)cc1C	MCF10A rerep 26µM, SW480 rereplic inconclusive
N#CC1=C(N)Oc2c(ccc3ccccc23)C1c1cccs1 (configuration not stated)	MCF10A rerep inconclusive, ELG1 genotox 18µM, ELG1 repair inh inconclusive, SW480 rereplic 0.56µM
COC(=O)[C@H]1C[C@H]2[C@@H]3CC[C@H]4C[C@@H](OC)CC[C@]4(C)[C@H]3CC[C@]2(C)[C@@]2(CCCO2)O1	MCF10A rerep inconclusive
O=C(NCCO)c1nc(C(=O)c2ccc(Cl)cc2)c2ccccc2n1	none
CCOCCCNc1ccc(-c2ccccc2)nn1	ELG1 genotox 13µM, ELG1 repair inh inconclusive, p53 reactivation inconclusive
CCN(CC(=O)Nc1ccc(Br)cc1)C(=O)c1nc2nc(C)cc(C)n2n1	none
COc1ccc(OC)c(NC(=O)CN(Cc2ccccc2)S(C)(=O)=O)c1	MCF10A rerep 1.03µM
N#CC1=C(N)NC(=S)C(C(N)=O)C1c1ccccc1F (configuration not stated)	MCF10A rerep inconclusive, SW480 rereplic 21µM
Cc1ccc(C(=O)N2CC(C)SC2=Nc2cccc(S(=O)(=O)N(C)C)c2)cc1 (configuration not stated)	none
Cc1ccc(NC(=O)c2cc([N+](=O)[O-])ccc2N2CCOCC2)cc1S(=O)(=O)N1CCOCC1	none
O=C(O)CSc1ccc2ccccc2n1	none
CCOC(=O)c1ccc(Oc2nc(NC(C)(C)C)nc(N(C)C)n2)cc1	MCF10A rerep 16.4µM, ELG1 repair inh inconclusive, SW480 rereplic inconclusive (no result: A-T KAP1 phos)
COc1ccc(C(=O)Nc2cc(C)on2)c(OC)c1	ELG1 genotox inconclusive, ELG1 repair inh inconclusive, SW480 rereplic inconclusive (no result: p53 reactivation)
COc1ccc(C(=O)NNC(=O)C(=O)Nc2ccc(C)cc2)cc1	none
CS(=O)(=O)N(CC(=O)NCc1ccccc1Cl)C1CCCCC1	p53 reactivation inconclusive, SW480 rereplic 21µM
N#C/C(=C/C=C/c1ccccc1)C(=O)Nc1ccccc1	ELG1 repair inh 5.8µM, SW480 rereplic inconclusive
CCN(c1ccccc1)S(=O)(=O)c1cc(C(=O)OC2CCOC2=O)ccc1C (configuration not stated)	none
O=C(CN(C(=O)c1csnn1)c1ccc(F)cc1)NCc1ccc2c(c1)OCO2	none
O=C(NCc1cccnc1)c1cccc(S(=O)(=O)Nc2ccc(F)cc2)c1	none
Cc1ccc2nc(NC(=O)c3ccco3)sc2c1	MCF10A rerep inconclusive, ELG1 genotox 0.21µM, ELG1 repair inh inconclusive (no result: A-T KAP1 phos)
CNCCCOc1ccc2c(c1)CCC2	ELG1 repair inh inconclusive
O=C(Nc1ccon1)Nc1ccccc1C(F)(F)F	none
COc1ccc(-c2cc(C(=O)N3CCN(c4ccccc4O)CC3)c3ccccc3n2)cc1	none
Cc1nc2ccc(S(=O)(=O)Nc3cc(-c4nc5cccnc5s4)ccc3C)cc2s1	MCF10A rerep 0.82µM, ELG1 genotox inconclusive, ELG1 repair inh inconclusive, p53 reactivation inconclusive, SW480 rereplic 23.1µM
COc1ccccc1C(=O)Nc1ccc(OCC(=O)N2CC(C)OC(C)C2)cc1 (configuration not stated)	ELG1 repair inh inconclusive, p53 reactivation inconclusive
O=C(c1ccc(N2CCCCC2)c([N+](=O)[O-])c1)N1CCOCC1	none
Cc1cccc(OCCNC(=O)c2cncc(Br)c2)c1	SW480 rereplic 0.92µM
Cc1cc(C)c(S(=O)(=O)N2CCCCC2CCNC(=O)C(=O)NCc2ccco2)c(C)c1 (configuration not stated)	MCF10A rerep inconclusive, ELG1 repair inh inconclusive, SW480 rereplic inconclusive
COc1ccccc1CNC(=O)COC(=O)c1cc(=O)c2ccccc2o1	none
Cc1ccccc1NC(=O)c1csc2c1CCCC2	ELG1 genotox 26µM, ELG1 repair inh inconclusive
COC(=O)C1CCC(=O)N1C(c1ccc(OC)cc1)c1cc(OC)c(OC)c(OC)c1 (configuration not stated)	MCF10A rerep 1.3µM, SW480 rereplic 0.731µM (no result: ELG1 genotox, ELG1 repair inh, p53 reactivation, A-T KAP1 phos)
CC(Sc1nc(-c2ccc(F)cc2)cs1)C(=O)N1c2ccccc2CC1C (configuration not stated)	MCF10A rerep 21µM, ELG1 repair inh 26µM, SW480 rereplic inconclusive
COc1cc(C(=O)ON=C2C=C(C)C(=O)C(C)=C2)cc(OC)c1OC	MCF10A rerep inconclusive, ELG1 repair inh inconclusive, SW480 rereplic inconclusive
CCOc1ccc(NC(=S)N2CCN(c3ccc(N4CCOCC4)nn3)CC2)cc1	ELG1 repair inh inconclusive, SW480 rereplic inconclusive

High-throughput results: PubChem BioAssay, National Center for Advancing Translational Sciences (NCATS)
